# Source: PubChem BioAssay AID588342 (National Center for Advancing Translational Sciences (NCATS), 2011)
# Out of some 360,000 compounds screened, about 25,000 (6.9%) were called active. Where a call stands in place of a potency, no number is given. Another 9% or so got no clear call; they are omitted. Calls come from the whole dose curve; as a rule, active = well fitted inhibition curve with a large enough effect; inconclusive = small, poorly fitted or top-dose-only effect; inactive = flat fitted curve, though single readings scatter. For the sample, actives were picked, then their nearest neighbours and some compounds at random.
# Biological target: Luciferin 4-monooxygenase (Photinus pyralis) (UniProt P08659)
# Assay: qHTS profiling assay for firefly luciferase inhibitor/activator using purifed enzyme and Km concentrations of substrates (counterscreen for miR-21 project); note: nearly all actives have a fitted effect of over 55% in size
# Details: purified FLuc, luminescence inhibition; series mostly up to 57.5 µM
# Procedure, shortened: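 Purified P. pyralis luciferase (10nM final) with 10uM D-luciferin and 10uM ATP (Km levels) in 50mM Tris acetate pH 7.5, 10mM Mg acetate, 0.01% Tween-20, 0.05% BSA; qHTS 6-point titration, ~60 µM downward; luminescence read.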
# Potency is the fitted concentration of half-maximal effect.
# Sequence of Luciferin 4-monooxygenase (Photinus pyralis) (P08659 whole entry, looked up): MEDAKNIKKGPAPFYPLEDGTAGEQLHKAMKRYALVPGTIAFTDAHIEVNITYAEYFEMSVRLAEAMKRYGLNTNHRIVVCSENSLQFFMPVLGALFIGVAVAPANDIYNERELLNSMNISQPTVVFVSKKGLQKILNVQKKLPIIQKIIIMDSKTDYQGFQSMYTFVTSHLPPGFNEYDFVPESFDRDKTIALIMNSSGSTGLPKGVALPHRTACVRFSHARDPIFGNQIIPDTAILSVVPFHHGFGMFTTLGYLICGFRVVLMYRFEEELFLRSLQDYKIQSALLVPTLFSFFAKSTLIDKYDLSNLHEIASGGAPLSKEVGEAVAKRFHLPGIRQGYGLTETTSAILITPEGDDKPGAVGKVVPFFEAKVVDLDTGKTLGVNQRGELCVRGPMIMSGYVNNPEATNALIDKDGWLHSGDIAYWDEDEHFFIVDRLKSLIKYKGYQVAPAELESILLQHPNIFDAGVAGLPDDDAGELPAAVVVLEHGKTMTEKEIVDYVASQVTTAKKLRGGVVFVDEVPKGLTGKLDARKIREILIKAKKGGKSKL
row,SMILES,Potency
1,COc1cc(C(=O)Nc2cc(C(F)(F)F)ccc2-n2cncn2)cc(OC)c1OC,inactive
2,COc1cccc2[nH]c(C(=O)NCCc3ccccc3)cc12,23.9 µM (active)
3,Cc1ccccc1CNC(=O)CSc1nnc(C)c2c(C)n(-c3ccccc3)nc12,inactive
4,CC(C)(C)c1ccc(S(=O)(=O)N2CCN(C(=O)c3ccc4c(c3)C(=O)N(Cc3ccncc3)C4=O)CC2)cc1,inactive
5,CCOc1cccc(-c2nn3c(-c4ccccn4)nnc3s2)c1,inactive
6,COc1cccc(C(=O)NNC(=O)/C=C/c2ccccc2)c1,inactive
7,COc1ccc(/C(N)=N/OC(=O)Oc2ccccc2)cc1,inactive
8,CC1(C)CCSC(/C=C/c2ccccc2)=N1,13.5 µM (active)
9,Cc1c(C(=O)N/N=C/c2ccccc2)[nH]c2c([N+](=O)[O-])cccc12,inactive
10,COc1ccc(S(=O)(=O)N(CC(=O)N/N=C/c2ccc(C(=O)O)cc2)Cc2ccccc2)cc1OC,inactive
11,COc1cc(OC)c(NC(=O)c2cnc(N3CCCC3)nc2C)cc1Cl,inactive
12,COc1cc(Cl)c(NC(=O)C(NS(=O)(=O)c2cccs2)C(C)C)c(OC)c1 (stereo not given),inactive
13,C=CCNC(=O)/C=C/c1ccc(C(C)C)cc1,19 µM (active)
14,COc1ccc(Nc2ncnc3sc(C)cc23)cc1,16.9 µM (active)
15,CCOC(=O)c1c(C)[nH]c(C(=O)OCC(=O)c2ccc(OC)cc2OC)c1C,inactive
16,O=C(O)COc1ccc(-c2nccc(-c3cccs3)n2)cc1,1.51 µM (active)
17,COc1ccccc1N1CCN(/N=C\C(Br)=C\c2ccccc2)CC1,16.9 µM (active)
18,CCOc1ccc(N(Cc2ccccc2)C(=O)c2nc(S(C)(=O)=O)ncc2Cl)cc1,inactive
19,Cc1ccc2c(=O)cc(C(=O)Nc3sc4c(c3C(=O)NCc3cccnc3)CCCC4)oc2c1,inactive
20,Cn1c(=O)n(C)c2cc(S(=O)(=O)Nc3ccc(F)cc3)ccc21,inactive
21,Cc1ccc(S(=O)(=O)N2CCN(C(=O)c3ccccc3-c3nc4ccccc4s3)CC2)c(C)c1,inactive
22,CCOC(=O)c1cnc2c(C)cc(Cl)cc2c1NCCc1ccc(OC)c(OC)c1,inactive
23,COCCN(C(=O)CCC(=O)Nc1ccccn1)C(C(=O)NCCC(C)C)c1ccc(OC)cc1 (stereo not given),inactive
24,CCCCNC(=O)c1cc(-c2ccc(Cl)c(Cl)c2)on1,inactive
25,COC(=O)c1ccc(S(=O)(=O)N2CCc3ccccc3C2)cc1,inactive
26,CNc1nc2c(C)cccn2c(=O)c1C=Nc1ccc(OC)cc1,12 µM (active)
27,Cc1ccc(C(=O)NCCc2nnc(SCC(=O)Nc3cccc(C(=O)O)c3)n2C)cc1,10.7 µM (active)

row,SMILES,Potency
1,CCOC(=O)c1ccc(NC(=O)CCS(=O)(=O)c2ccc(C)cc2)cc1,inactive
2,Cc1ccnc(N2CCCC(C(=O)Nc3cc(F)ccc3C)C2)n1 (stereo not given),inactive
3,O=C(NCc1ccccc1CN1CCCC1)c1cccc(S(=O)(=O)Nc2ccc(F)cc2)c1,inactive
4,COc1ccc(-c2nnc(SCC(=O)Nc3ccccc3C)o2)cc1OC,inactive
5,Oc1cc(O)c2c(c1)OC(c1ccc(O)c(O)c1)C(O)C2 (stereo not given),inactive
6,CC(=O)Nc1ccc(S(=O)(=O)Nc2nccc(/C=C/c3ccccc3F)n2)cc1,inactive
7,CC1CC(C)CN(CCCNC(=O)c2csc3c2CCCCC3)C1 (stereo not given),inactive
8,Cc1cccc(C)c1NC(=O)CNC(=O)C1CCCC1,inactive
9,CCOC(=O)C1CCCN(S(=O)(=O)c2cc(-c3cc(C)no3)ccc2OC)C1 (stereo not given),inactive
10,CCCn1nc(C(=O)N2CCCc3ccccc32)c2ccccc2c1=O,inactive
11,Cc1cccc(NC(=O)c2ccc3nc(C(C)C)oc3c2)c1C,inactive
12,CC1(C)N=C(SCc2ccccc2Cl)c2ccccc2N1,inactive
13,Cc1ccc(-c2cc(C(=O)Nc3nn[nH]n3)c3ccccc3n2)c(C)c1,15.1 µM (active)
14,C/C(=N\NC(=O)Cc1ccccc1[N+](=O)[O-])c1cccnc1,15.1 µM (active)
15,Cc1ccn(CCC(=O)N2c3ccccc3CC2C)n1 (stereo not given),inactive
16,Cc1ccc(/C=N/NC(=O)Cn2nc(C)c(Br)c2C)o1,inactive
17,COc1ccc(NC(=O)CCc2nnc3n(CC(C)C)c(=O)c4ccccc4n23)cc1OC,inactive
18,CCCCN(C(=O)c1ccc2ccccc2c1)c1c(N)n(CCCC)c(=O)[nH]c1=O,inactive
19,O=C(COc1ccc(Br)cc1F)NC1CCN(Cc2ccccc2)CC1,inactive
20,Cc1nc(/N=C(\N)NC(=O)NC2CCCCC2)nc2ccccc12,16.9 µM (active)
21,CCOc1cccc(NC(=O)Cn2nc(-c3ccc4c(c3)OCCO4)ccc2=O)c1,inactive
22,CCc1ccc(-c2nn(-c3ccccc3C)cc2C(=O)N2CCN(C3CCS(=O)(=O)C3)CC2)cc1 (stereo not given),inactive
23,CS(=O)(=O)c1ccccc1C(=O)Nc1ccc2sccc2c1,inactive
24,Cn1c(CCN2CCCC2)nc2cc(NS(=O)(=O)c3ccccc3)ccc21,inactive
25,Cc1ccc2nc(/C(C#N)=C/c3ccccc3F)[nH]c2c1,8.49 µM (active)
26,CC(NC(=O)c1cc2c(=O)n3ccccc3nc2n(C(C)C)c1=N)c1ccccc1 (stereo not given),inactive
27,O=C(Nc1cc(C(F)(F)F)ccc1Cl)c1ccc2c(c1)CCN2S(=O)(=O)c1ccccc1,inactive

row,SMILES,Potency
1,CCN(C(=O)Cn1cnc2sc(C)c(S(=O)(=O)N3CCN(c4ncccn4)CC3)c2c1=O)c1ccccc1F,inactive
2,CCOc1ccc(/C=N\NC(=O)c2c(C)nc3cc(C)ccn23)cc1,inactive
3,CCC(C)NC(=O)c1c(N)n(/N=C/c2cccs2)c2nc3ccccc3nc12 (stereo not given),3.01 µM (active)
4,Fc1cccc(Cl)c1CSc1ccc(-c2ccco2)nn1,13.5 µM (active)
5,CCOC(=O)C1CCN(c2ncnc3c2c(-c2ccccc2)cn3-c2cccc(C)c2)CC1,inactive
6,CC(C)(C)C(=O)c1cnc(Nc2ccccc2)s1,6.01 µM (active)
7,CCN(CC(=O)Nc1cc(Cl)ccc1C)C(=O)CSCc1ccccc1,inactive
8,Cc1noc(C)c1CCC(=O)O,inactive
9,CC(/C=C/c1ccco1)=N/NC(=O)C1COc2ccccc2O1 (stereo not given),inactive
10,COc1ccc2c(c1)CCc1cn3ncc(C#N)c3nc1-2,inactive
11,O=C(Nn1cnc2ccccc2c1=O)c1ccc([N+](=O)[O-])cc1Cl,inactive
12,CC(C)c1ccc(OCC(O)CN2CCN(c3ccccn3)CC2)cc1 (stereo not given),inactive
13,C=CCN(CC=C)C(=O)CN1C(=O)c2ccccc2C1=O,inactive
14,COc1ccc(NC(=O)CN(C)C(=O)CNC(=O)C2CCCCC2)cc1,inactive
15,Cc1cc(C)c2oc(C(=O)Nc3c(C(=O)Nc4ccccc4)oc4ccccc34)cc(=O)c2c1,inactive
16,CC(C)(C)NS(=O)(=O)c1ccc(NC(=O)NC2CCCCC2)cc1,inactive
17,Cc1nc2cc(NCc3cccs3)ccc2n1C,15.1 µM (active)
18,COc1cccc(C(=O)Nc2ccc3nc4n(c(=O)c3c2)CCCCC4)c1,16.9 µM (active)
19,COC(=O)N/N=C/c1ccc(/C=N/NC(=O)OC)cc1,inactive
20,COc1ccc2c(C)c(CCC(=O)NC3CC3)c(=O)oc2c1C,inactive
21,O=C1N=C(N2CCc3ccccc3C2)S/C1=C\c1ccc(O)cc1,16.9 µM (active)
22,COc1ccccc1C(=O)NCC(=O)NCCSc1ccc(Br)cc1,inactive
23,CCS(=O)(=O)c1ncc(N(Cc2ccc(F)cc2)Cc2ccco2)c(C(=O)Nc2cc(C)ccc2C)n1,inactive
24,O=C(NNC(=O)c1ccco1)Nc1ccccc1,inactive
25,O=C(Cc1ccccc1)Nc1cccc(C(=O)N/N=C/c2ccco2)c1,inactive
26,COCCNc1nnc(SCC(=O)NNC(=O)c2ccco2)s1,inactive
27,CC(=O)c1ccc(S(=O)(=O)NCCC(=O)N2CCN(c3ccccn3)CC2)cc1,inactive

row,SMILES,Potency
1,Cc1c(Cl)cnc(NC(=O)COC(=O)c2ccc(S(=O)(=O)NCc3ccco3)cc2)c1Cl,inactive
2,Cc1cccc(NC(=O)N2CCN(C)c3ncccc32)c1C,inactive
3,COc1cc2c(cc1OC)C(COc1ccc(F)cc1)N(C(=O)c1ccccc1F)CC2 (stereo not given),inactive
4,COC(=O)c1cc2c(N)c(C(=O)c3ccc(Cl)cc3)sc2nc1C(OC)OC,inactive
5,COc1ccccc1NC(=O)c1cc(Cl)nnc1Cl,inactive
6,CCc1noc(C)c1C(=O)N1CCN(S(=O)(=O)c2cccc(C(F)(F)F)c2)CC1,inactive
7,CC(C)CNC(=S)Nc1ccc(F)cc1,inactive
8,COC(=O)C1=C(C(=O)c2ccc(C)cc2)C(c2ccccc2)n2nnnc2N1 (stereo not given),inactive
9,COC(=O)C1(C)NC(c2ccc(F)cc2)C2C(=O)N(c3ccccc3)C(=O)C21 (stereo not given),inactive
10,CSc1ncccc1C(=O)NC1CCCCCC1,inactive
11,O=C(Cn1c(=O)n(Cc2cccs2)c(=O)c2cccnc21)Nc1ccc(F)cc1,inactive
12,Cc1cc(CO)nn1-c1ccc([N+](=O)[O-])cc1,inactive
13,O=C(Nc1ccccc1)c1ccc2c(c1)OCO2,12 µM (active)
14,COc1ccc(-c2c(C)c3ccc(O)c(CN4CCN(C)CC4)c3oc2=O)cc1OC,inactive
15,O=C(Nc1cccc(S(=O)(=O)Nc2ccc(Cl)cc2)c1)c1ccc2c(c1)OCCO2,16.9 µM (active)
16,Cc1ccc(C)c(NC(=O)CN(C)C(=O)c2ccc3ncsc3c2)c1,inactive
17,CCC(C)c1ccc2oc(-c3ccc(NC(=O)c4cc5ccccc5o4)cc3)nc2c1 (stereo not given),inactive
18,Cc1ccc(OC(=O)c2cc3ccccc3o2)cc1,0.757 µM (active)
19,Cc1ccc(Cl)cc1N1CCN(S(=O)(=O)c2cc3[nH]c(=O)c(=O)[nH]c3cc2C)CC1,inactive
20,COc1ccc(NC(=O)CN2C(=O)COc3ccc(S(=O)(=O)N4CCOCC4)cc32)cc1,inactive
21,CN(C)C(=O)N1CCNCC1,inactive
22,Cc1cc(NC(=O)CSCc2ccccc2C)no1,inactive
23,CCOc1ccc(OCC)c(Nc2nc3ccccc3n3nnnc23)c1,inactive
24,N#C/C(=C(/O)COC(=O)COc1ccc(Cl)cc1)c1nc2ccccc2[nH]1,inactive
